Calls of active or inactive are those of the source.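 How the source made its calls: active means mean inhibition above 46.5%, the solvent-only control mean plus 3 SD; inactive means the rest.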

In the test the target is Nuclear receptor coactivator 2 (Homo sapiens) (UniProt Q15596). The experiment in a line: inhibition of GAL4-SRC2 driven luciferase expression – cell-based, luminescence, HEK293, triplicate, confirmation (AID 652008).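 Further: 0% = DMSO-treated cells and 100% = Gossypol at 36 µM.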 The note with it: HEK293 GAL4-SRC2 luciferase reporter, at 8.9 µM, active compounds read high.
Chain of Nuclear receptor coactivator 2 (Homo sapiens) (Q15596 whole entry, looked up, the tested form may be a part): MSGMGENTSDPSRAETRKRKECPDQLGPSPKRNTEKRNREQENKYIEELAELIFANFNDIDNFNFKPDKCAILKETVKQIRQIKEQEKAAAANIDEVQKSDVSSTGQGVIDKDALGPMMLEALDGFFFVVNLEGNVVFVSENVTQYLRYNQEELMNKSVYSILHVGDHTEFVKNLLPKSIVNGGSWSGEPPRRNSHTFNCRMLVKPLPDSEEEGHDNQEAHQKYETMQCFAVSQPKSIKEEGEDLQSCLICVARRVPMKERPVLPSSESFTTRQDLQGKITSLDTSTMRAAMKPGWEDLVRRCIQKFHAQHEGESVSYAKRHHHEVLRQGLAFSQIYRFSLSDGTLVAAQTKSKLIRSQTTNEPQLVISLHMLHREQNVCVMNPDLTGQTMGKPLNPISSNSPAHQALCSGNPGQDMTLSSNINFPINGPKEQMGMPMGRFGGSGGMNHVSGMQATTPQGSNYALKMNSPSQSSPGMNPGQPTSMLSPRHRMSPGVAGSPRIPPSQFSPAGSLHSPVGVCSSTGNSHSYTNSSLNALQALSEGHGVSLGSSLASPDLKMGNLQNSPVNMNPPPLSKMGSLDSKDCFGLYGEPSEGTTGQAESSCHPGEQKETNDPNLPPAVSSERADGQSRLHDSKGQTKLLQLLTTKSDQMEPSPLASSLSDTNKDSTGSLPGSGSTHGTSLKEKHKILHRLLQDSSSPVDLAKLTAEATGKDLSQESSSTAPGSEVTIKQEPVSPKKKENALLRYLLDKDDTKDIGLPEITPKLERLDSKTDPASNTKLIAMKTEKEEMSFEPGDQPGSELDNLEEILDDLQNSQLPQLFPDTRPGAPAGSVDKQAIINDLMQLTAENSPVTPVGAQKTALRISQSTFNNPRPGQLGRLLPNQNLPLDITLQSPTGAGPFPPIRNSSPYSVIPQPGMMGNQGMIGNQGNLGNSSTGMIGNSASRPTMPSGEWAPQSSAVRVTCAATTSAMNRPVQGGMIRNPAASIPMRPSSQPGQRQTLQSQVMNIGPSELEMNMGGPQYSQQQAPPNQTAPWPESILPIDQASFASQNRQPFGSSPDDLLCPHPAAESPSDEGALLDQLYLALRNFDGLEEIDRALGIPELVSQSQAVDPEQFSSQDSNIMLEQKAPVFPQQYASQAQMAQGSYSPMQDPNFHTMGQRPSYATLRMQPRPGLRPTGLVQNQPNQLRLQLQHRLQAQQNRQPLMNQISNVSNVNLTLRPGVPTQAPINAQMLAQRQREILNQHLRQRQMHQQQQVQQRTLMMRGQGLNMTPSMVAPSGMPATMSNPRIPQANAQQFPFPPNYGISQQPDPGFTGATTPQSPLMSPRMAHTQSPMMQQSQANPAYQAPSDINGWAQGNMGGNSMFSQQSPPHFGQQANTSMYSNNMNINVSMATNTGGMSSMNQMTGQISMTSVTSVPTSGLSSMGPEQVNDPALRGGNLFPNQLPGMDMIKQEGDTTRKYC
Consider `O=S(=O)(Nc1cc(Sc2cccc3cccnc23)c(O)c2ccccc12)c1ccccc1`, for which the inhibition was 98.7% (active). Then `CC1(C)CC(=O)C/C(=N/Nc2nc3ccccc3s2)C1`, with -13.5% (inactive); and `CCn1c(C2CCN(S(=O)(=O)c3ccc(OC)cc3)CC2)n[nH]c1=S`, with -16.9% (inactive); and `O=C(CCl)N(Cc1ccccc1)c1ccccc1`, with 48.6% (active).

For `Cc1nc2cc(-c3ccccc3)sc2c(=O)n1N`, the inhibition is 45% (inactive). For `Cc1cc(C)cc(NC(=O)Nc2cc(S(=O)(=O)N(C)C)ccc2C)c1`, the inhibition is -21.3% (inactive).

Turning to `O=C(NC(=O)c1ccccc1)Nc1ccccn1`, the inhibition was 54.8% (active). Then `CC(OC(=O)C1=COCCO1)C(=O)Nc1ccc(Cl)cn1` (stereo not given), with -20.4% (inactive); and `CCN1CCN(Cc2ccc(NC(=O)c3cccc(-c4ccc5nc(NC(=O)C6CC6)sc5n4)c3)cc2C(F)(F)F)CC1`, with 58.1% (active). Then `Cc1nc(SCc2ccc(C(=O)O)cc2)nc2c1CCCC2`, with 23.6% (inactive); and `CCCCCCCCN1C(=O)[C@H](CC(=O)NCCCC)C[C@@]2(C(=O)OCC)CCCC=C12`, with -0.38% (inactive). Then `O=C(O)CCC(=O)Nc1ccc(NC(=O)c2ccc(Cl)cc2Cl)c(Cl)c1`, with -2.71% (inactive). As to `O=C(c1ccccc1Nc1ccc(SC(F)F)cc1)N1CCCCCC1`, the inhibition was 4.87% (inactive). Then `O=C(NC(c1ccc(F)cc1)c1ccc2ccccc2n1)C1CCN(CCOc2ccc(F)cc2)CC1` (stereo not given), with -16.5% (inactive); and `COc1ccc(S(=O)(=O)Nc2ccc(C)cn2)cc1`, with -15.4% (inactive). Then `Cn1nnnc1Sc1ncnc2scc(-c3ccc(Br)cc3)c12`, with 37.2% (inactive). In the case of `COC(=O)Cc1ccc(NC(=O)c2ccccc2Cl)cc1`, the inhibition is 8.14% (inactive). Then `CN(c1ccc(F)cc1)S(=O)(=O)c1ccc(Cl)c(C(=O)Nc2ccncc2)c1`, with 26.5% (inactive). Then `CCn1cc(S(=O)(=O)Nc2ccc3c(c2)OCCO3)cn1`, with 48.4% (active); and `CCc1ccc(C(=O)Nc2nc3ccccc3[nH]2)cc1`, with 45.8% (inactive). Then `NC(Cc1ccc(Cl)cc1)c1csc(NC(=O)NCC2CCCCC2)n1` (stereo not given), with 3.16% (inactive); and `COCc1cc(C)[nH]c(=O)c1C(=O)NC12CC3CC(CC(C3)C1)C2`, with -11% (inactive); and `COc1cc2[nH]c3c(=O)n4c(nc3c2cc1OC)SCCC4`, with 13.4% (inactive). Turning to `C=CS(=O)(=O)N(Cc1nnn(Cc2ccccc2)c1Br)[C@H](C(=O)OC)C(C)C`, the inhibition was 27.4% (inactive). In the case of `CCOC(=O)C1CCN(c2ncnc3c2cnn3-c2ccc(OC)cc2)CC1`, the inhibition was 39.2% (inactive). Then `Cc1cccc(NS(=O)(=O)c2ccc(C)c(C(=O)NC3CCN(Cc4ccccc4)CC3)c2)c1`, with 6.89% (inactive). Take `Cc1cccc(Nc2nc(NCc3ccco3)c3ccccc3n2)c1`: the inhibition was 33.9% (inactive). Then `COc1cccc(-c2ncn(CCc3ccccc3OC)c2CC(C)C)c1`, with 18.6% (inactive). Then `COc1ccccc1/C=C/C1(C(=O)NC2CCCC2)CC(=O)N1c1ccc(F)cc1` (stereo not given), with 49.2% (active); and `CC1CCc2c(sc3nc(CSc4ncn[nH]4)[nH]c(=O)c23)C1` (stereo not given), with 35.2% (inactive). Then `COC(=O)c1c(N)sc(C(=O)NCCc2ccccc2)c1C`, with 49.4% (active); and `Cc1ccc2c(c1)N(C(=O)CCC(=O)NCCCN1CCN(C)CC1)CC(C)O2` (stereo not given), with -10.8% (inactive); and `CCNC(=O)NC(=O)C(C)OC(=O)CCCSc1nc2ccccc2s1` (stereo not given), with 22.5% (inactive). Take `O=C(CN1C(=O)c2ccccc2S1(=O)=O)c1ccccc1Cl`: the inhibition is 68.9% (active). On to `O=C(C(O)c1ccc(Br)cc1)N1CCC(Nc2ccc3[nH]ncc3c2)CC1` (stereo not given), for which the inhibition was -7.36% (inactive). Then `Cn1c(=O)c(=O)n(C)c2cc(S(=O)(=O)Nc3ccc4c(c3)OCCO4)ccc21`, with 47.5% (active); and `CCC(C)(C(=O)NC1CCCCC1)N(Cc1cccs1)C(=O)CC1NC(=O)NC1=O` (stereo not given), with -11.8% (inactive). Then `NC1=NC(=O)/C(=C\c2cccnc2)S1`, with 35.6% (inactive); and `C[n+]1cc2c3c(ccc2c2ccc4cc5c(cc4c21)OCO5)OCO3`, with 98.7% (active). Then `CC(NC(=O)CCc1nnc(-c2ccc(-c3ccccc3)cc2)o1)c1nc2ccccc2[nH]1` (stereo not given), with 55.9% (active).

The values above are taken from PubChem BioAssay.
